dFosB act: mouse delta FosB homodimer activation | P13346 | purified delta FosB, TAMRA-CDK5 oligo fluorescence polarization; percent of positive-control signal above neutral wells | activation, % at 25 µM | actives 0.99% (n = 340,000) | AID 493131;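 active means mean activation above about 17%, with every replicate also reaching it, limit read from the data, passing the limit was not always enough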
Target sequence (P13346 whole entry, looked up): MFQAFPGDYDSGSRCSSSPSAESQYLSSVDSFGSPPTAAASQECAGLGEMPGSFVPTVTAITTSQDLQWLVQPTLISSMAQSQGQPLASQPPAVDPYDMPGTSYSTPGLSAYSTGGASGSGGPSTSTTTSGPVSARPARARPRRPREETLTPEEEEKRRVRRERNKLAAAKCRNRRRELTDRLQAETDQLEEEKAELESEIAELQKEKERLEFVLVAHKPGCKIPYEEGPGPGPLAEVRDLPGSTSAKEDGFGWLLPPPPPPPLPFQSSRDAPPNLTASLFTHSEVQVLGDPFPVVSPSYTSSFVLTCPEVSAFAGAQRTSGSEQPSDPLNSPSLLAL
Platelet DG rel: modulates dense granule release in human platelets. human platelet-rich plasma, SFLLRN dense granule ATP release, luminescence. inhibition, %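 (compounds screened at 7.5 µM in platelet-rich plasma)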. actives 0.22% (n = 300,000). AID 1663;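 active means mean replicate score, as percent of positive control, at or above 50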
MPTP inh: permeability transition pore inhibition. actives 1.4% (n = 360,000). isolated mouse mitochondria, Ca2+ swelling absorbance, 30 min. AID 602449. inhibition, % at 10 µM;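 active means inhibition of 50% or more, scaled per plate between neutral and stimulator controls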;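 further: 0% = DMSO wells given calcium and 100% = 1 mM EGTA wells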
HSF-1 act: increases HSF-1 driven luciferase reporter signal | NIH3T3-HGL HSF-1 luciferase reporter, MG132, 8 h; 100% = twice DMSO control signal | activation, % at 9 µM | actives 1.7% (n = 300,000);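 active means mean replicate activation of at least 50% with a set share of replicates each reaching 50%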;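 further: 0% = median of the neutral control wells and 100% = twice that signal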
HSP90 inh: blocks HSP90-mediated luciferase refolding in reticulocyte lysate. Rabbit reticulocyte lysate, luciferase refolding luminescence, 3 h. inhibition, % at 5.6 µM. actives 0.91% (n = 290,000). AID 1789;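 active means inhibition above the screen-wide mean plus 3 SD, computed separately per campaign, cut at about 16% in these data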;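 further: 0% = DMSO wells and 100% = 60 µM geldanamycin wells; inhibitors lower the luminescence because luciferase stays unfolded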
HSF1 inh: HSF1 inhibition | NIH3T3-HGL HSE-luciferase, MG132-induced, luminescence 8 h; stronger effect = lower value | activity change, negative = inhibition, % at 7.5 µM (by protocol) | actives 0.77% (n = 300,000);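 active means more than half of replicate wells show activity change below -50%, luminescence cut by over half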;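 further: luciferase reports HSF-1 transcriptional activity via heat shock element; 0% = median of DMSO wells and -100% = zero luminescence signal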
MPTP counter: membrane potential counter-screen of mitochondrial pore inhibitors. shares compounds with MPTP inh. actives 78% (n = 5,000). isolated mitochondria, Rhodamine 123 fluorescence. inhibition, % at 10 µM; in the data active means inhibition above about 22%;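 further: 0% = DMSO vehicle and 100% = positive control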
MPTP abs DR: MPTP inhibition, dose response swelling confirmation; actives 58% (n = 780); isolated mitochondria swelling, absorbance; shares compounds with MPTP inh; AID 651561; IC50, µM; in the data active means IC50 below about 20 µM
MPTP cs DR: active in counter-screen for permeability transition pore inhibitors; shares compounds with MPTP inh; IC50, µM; actives 49% (n = 780); isolated mitochondria counterscreen, fluorescence read-out; AID 651564; in the data active means IC50 below about 80 µM
* hit, by the source's call; nt = no result shown. Only some compounds are listed: those with a hit (about 4.9% of all), similar ones and a draw of the others.

SMILES	dFosB act	Platelet DG rel	MPTP inh	HSF-1 act	HSP90 inh	HSF1 inh	MPTP counter	others
Cc1cc(F)cc(-c2cc(C(=O)NCc3ccccn3)[nH]n2)c1	nt	nt	-1	nt	nt	nt	nt
NC(=O)c1cccc(-c2coc3c(C(=O)NCCc4ccccc4)cccc23)c1	nt	nt	0	nt	nt	nt	nt
CN1CCN(CC(=O)N2c3ccccc3C(C)(c3ccc(Cl)cc3)CC2(C)C)CC1 (stereo unspecified)	1	0	75*	8	2	1	-3	MPTP abs DR=19*;MPTP cs DR=>80
OCCCNc1ncnc2scc(-c3ccc(Cl)cc3)c12	-6	6	-1	-45	-2	-41	nt
CCCCN(CC)CCCNC(=S)Nc1ccc2nc(N3CCN(C)CC3)cc(C)c2c1	15	10	2	-1	-1	-9	nt
C=CCN1C(=O)S/C(=C/c2ccc(Sc3nc4ccccc4[nH]3)o2)C1=O	7	-3	91*	-35	7	-16	88*
CCc1nc(SCc2ccc(OCC(C)C)cc2)n[nH]1	-11	-1	86*	20	-3	16	67*
O=C(C[C@@H]1C/C=C\C[C@H](NC(=O)OCC2c3ccccc3-c3ccccc32)C(=O)OC[C@H]2CCCN2C1=O)NCCO	-14	nt	-2	nt	nt	nt	nt
CC(C)c1ccc(NC(=O)c2snc3ccc(Cl)cc23)cc1	-8	7	74*	-12	-8	9	74*
Cc1[nH]n(-c2ncc(-c3ccccc3)s2)c(=O)c1C(c1ccc(Cl)cc1)C(C#N)C#N (stereo unspecified)	-18	-3	103*	20	2	2	25*
CN(c1ncnc(N)c1[N+](=O)[O-])C1CCCCC1	3	-4	0	-45	-3	-40	nt
CC1=C(C(=O)N(C(C)C)C(C)C)CC(CC(=O)NCc2cccs2)C(=O)N1Cc1ccccc1 (stereo unspecified)	nt	nt	0	nt	nt	nt	nt
Fc1ccc(NC(=S)N2CCCN(c3ccc(C(F)(F)F)cn3)CC2)c(F)c1	-8	9	71*	17	5	11	45*
Clc1ccc(CNC2CCCC2)c(Cl)c1	0	2	0	15	-2	-4	nt
COc1ccc(Cc2c(C3CCCCC3)nc3cc(C)c(Br)c(C)n23)c(C)c1	nt	nt	2	nt	nt	nt	nt
CC(C)c1ccc(CNc2nc(NCC3CC3)nc3ccsc23)cc1	nt	nt	80*	nt	nt	nt	99*
CN1C(=O)C(N=Nc2ccc([N+](=O)[O-])cc2)SC1=S (stereo unspecified)	3	nt	112*	nt	nt	nt	69*
NC(=O)C[n+]1cccc(C(=O)Nc2ccccc2)c1	4	4	0	-9	1	3	nt
O=C(CN1CCCC1)Nc1ccc(F)c(Cl)c1	-5	2	0	-8	0	-8	nt
Cc1cc(=O)[nH]c(SCC(=O)C23CC4CC(CC(C4)C2)C3)c1C#N	5	2	85*	-7	-1	0	84*
Cc1c(C(=O)NC2CCN(Cc3ccccc3)C2)oc2c(Cl)cccc12 (stereo unspecified)	-16	-23	63*	7	-5	-3	-4	MPTP abs DR=>100;MPTP cs DR=>80
Cc1ccc(C(=O)NN2C(=O)C3C(C2=O)C2C=CC3C23CC3)cc1 (stereo unspecified)	1	6	-2	5	-1	0	nt
Cc1cc(C)n(-c2nc(N(c3ccccc3)c3ccccc3)nc(-n3nc(C)cc3C)n2)n1	-7	-4	80*	4	-1	-8	2
